From PubChem BioAssay (NCATS)
Values joined by “and” are separate entries in the source; they are usually repeats but may differ in a detail not shown here. Equal entries are not always repeated. Results filed as inconclusive are left out. Active and inactive are the calls of the source. Unless noted, the call rests on the fitted dose curve; in most records, active means well fitted curve in the direction sought with a large enough effect; inconclusive means small, poorly fitted or top-dose-only effect, or another doubt; inactive means no such curve, though single readings can be large; an effect the other way counts as inactive or inconclusive.

What was measured:
[1] = qHTS for Inhibitors of Plasmodium falciparum (DD2) proliferation (AID 504314);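 further: parasite DNA measured by SYBR Green fluorescence after red cell lysis; plate controls were DMSO vehicle for no effect and artemisinin wells for full effect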
Method in brief: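 Infected RBCs, 0.3% parasitemia, 2.5% Hct; compound 72 h, 37C/5% CO2; lyse + SYBR Green I, RT overnight, dark; read ex485/em535; normalize to DMSO and artemisinin 0.29 uM.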

[2] = qHTS for Inhibitors of Plasmodium falciparum (GB4) proliferation (AID 504315);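 further: 0% = DMSO vehicle and -100% = 0.29 µM artemisinin control; nearly all actives have a fitted effect of over 50% in size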
Method in brief: (§1)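 Erythrocytes infected with P. falciparum line (0.3% parasitemia, 2.5% hematocrit final) incubated with compounds 72 h at 37 °C, 5% CO2; SYBR Green lysis buffer added, fluorescence read next day. Normalized to 0.29 uM artemisinin and DMSO.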

[3] = qHTS for Inhibitors of Plasmodium falciparum (7G8) proliferation (AID 504316);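 further: series mostly up to about 6.7 µM; 0% = DMSO vehicle and -100% = 0.29 µM artemisinin full kill; nearly all actives have a fitted effect of over 65% in size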
Method in brief: as §1

[4] = qHTS for Inhibitors of Plasmodium falciparum (HB3) proliferation (AID 504318);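 further: 0% = DMSO vehicle and -100% = artemisinin control; nearly all actives have a fitted effect of over 60% in size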
Method in brief: as §1

[5] = qHTS for Inhibitors of Plasmodium falciparum (CP250) proliferation (AID 504320);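 further: plate controls were DMSO vehicle for no effect and 0.29 µM artemisinin control for full effect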
Method in brief: as §1

[6] = target: Atrial natriuretic peptide receptor 1 (Homo sapiens) (UniProt P16066); experiment: Natriuretic polypeptide receptor (hNpr1) antagonism - Pilot CMLD screen (AID 1347052; calls by dose curve;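 further: HEK293 cells with hNpr1 stimulated by hNppA peptide at 0.1 nM; cGMP level read as GloSensor luciferase luminescence after agonist stimulation; series mostly up to about 9.2 µM; on the % scale 0 is the no-effect control and ±100 the full control effect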)
[7] = target: Cytochrome P450 2C9 (Homo sapiens) (UniProt P11712); experiment: qHTS Assay for Inhibitors and Substrates of Cytochrome P450 2C9 (AID 883); further: on the % scale 0 is the no-effect control and ±100 the full control effect; nearly all actives have a fitted effect of over 60% in size
Method in brief: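 CYP2C9 deoxyluciferin hydroxylation, 37C, 60 min with NADPH regeneration; 10nM enzyme, 100uM Luciferin-H (KM). Glo detection reagent stopped reaction; luminescence normalized to sulphaphenazole (57uM) full inhibition.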

[8] = target: Cytochrome P450 3A4 (Homo sapiens) (UniProt P08684); experiment: qHTS Assay for Inhibitors and Substrates of Cytochrome P450 3A4 (AID 884); further: series mostly up to about 57 µM; on the % scale 0 is the no-effect control and ±100 the full control effect; nearly all actives have a fitted effect of over 50% in size
Method in brief: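 20 nM human CYP3A4 with 25 uM Luciferin-PPXE (at KM) in 200 mM KPO4, preincubated 10 min with compound; NADPH regeneration started a 60 min RT reaction. Luciferin detected by luminescence, normalized to 57 uM ketoconazole as full inhibition.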

[9] = target: Cytochrome P450 2D6 (Homo sapiens) (UniProt P10635); experiment: qHTS Assay for Inhibitors and Substrates of Cytochrome P450 2D6 (AID 891);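 further: luciferin methyl ether substrate demethylated by CYP2D6 with NADPH regeneration; on the % scale 0 is the no-effect control and ±100 the full control effect; nearly all actives have a fitted effect of over 60% in size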
Method in brief: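 Human CYP2D6 (5 nM) with 30 uM Luciferin-ME EGE (at Km) in 100 mM KPO4, compound preincubated 10 min, then NADPH regeneration system for 60 min at room temperature. Luciferin read by luminescence; normalized to 1.43 uM quinidine.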

[10] = target: Cytochrome P450 2C19 (Homo sapiens) (UniProt P33261); experiment: qHTS Assay for Inhibitors and Substrates of Cytochrome P450 2C19 (AID 899); further: on the % scale 0 is the no-effect control and ±100 the full control effect; nearly all actives have a fitted effect of over 60% in size
Method in brief: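 In 50mM KPO4, the reaction held 5nM enzyme and KM-level (10uM) Luciferin-H EGE; it ran 60 min at 37C after NADPH regeneration and a 10 min compound preincubation. Luminescence values were scaled to 57uM ketoconazole as complete inhibition.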

Atrial natriuretic peptide receptor 1 (Homo sapiens), sequence (P16066 whole entry, looked up): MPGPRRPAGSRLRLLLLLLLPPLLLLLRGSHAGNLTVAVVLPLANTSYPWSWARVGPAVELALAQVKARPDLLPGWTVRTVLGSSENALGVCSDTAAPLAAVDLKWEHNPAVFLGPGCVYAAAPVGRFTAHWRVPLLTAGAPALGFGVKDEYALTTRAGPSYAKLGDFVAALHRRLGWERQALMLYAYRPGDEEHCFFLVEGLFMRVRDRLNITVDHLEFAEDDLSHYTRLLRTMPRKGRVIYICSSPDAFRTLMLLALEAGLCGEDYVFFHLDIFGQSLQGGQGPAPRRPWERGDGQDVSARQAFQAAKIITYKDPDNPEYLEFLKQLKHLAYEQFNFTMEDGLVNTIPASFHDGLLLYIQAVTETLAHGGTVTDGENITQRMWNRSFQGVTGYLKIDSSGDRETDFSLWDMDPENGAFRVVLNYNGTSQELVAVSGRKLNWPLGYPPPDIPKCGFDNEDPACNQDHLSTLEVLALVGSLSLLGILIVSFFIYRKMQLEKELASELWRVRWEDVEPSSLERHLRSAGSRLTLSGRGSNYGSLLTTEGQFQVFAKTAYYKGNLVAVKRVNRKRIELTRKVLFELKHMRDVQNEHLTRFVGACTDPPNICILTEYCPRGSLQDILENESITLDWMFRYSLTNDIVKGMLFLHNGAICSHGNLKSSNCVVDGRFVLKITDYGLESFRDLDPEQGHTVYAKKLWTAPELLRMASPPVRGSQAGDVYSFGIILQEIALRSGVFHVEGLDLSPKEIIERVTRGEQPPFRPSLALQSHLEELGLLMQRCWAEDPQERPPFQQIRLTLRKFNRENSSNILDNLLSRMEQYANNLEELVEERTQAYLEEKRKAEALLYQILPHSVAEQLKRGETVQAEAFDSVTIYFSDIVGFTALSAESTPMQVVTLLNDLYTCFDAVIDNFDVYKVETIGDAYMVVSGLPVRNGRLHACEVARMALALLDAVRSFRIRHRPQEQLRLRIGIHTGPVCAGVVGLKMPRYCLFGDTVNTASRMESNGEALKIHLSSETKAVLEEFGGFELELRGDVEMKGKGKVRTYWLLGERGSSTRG
Cytochrome P450 3A4 (Homo sapiens), sequence (P08684 whole entry, looked up): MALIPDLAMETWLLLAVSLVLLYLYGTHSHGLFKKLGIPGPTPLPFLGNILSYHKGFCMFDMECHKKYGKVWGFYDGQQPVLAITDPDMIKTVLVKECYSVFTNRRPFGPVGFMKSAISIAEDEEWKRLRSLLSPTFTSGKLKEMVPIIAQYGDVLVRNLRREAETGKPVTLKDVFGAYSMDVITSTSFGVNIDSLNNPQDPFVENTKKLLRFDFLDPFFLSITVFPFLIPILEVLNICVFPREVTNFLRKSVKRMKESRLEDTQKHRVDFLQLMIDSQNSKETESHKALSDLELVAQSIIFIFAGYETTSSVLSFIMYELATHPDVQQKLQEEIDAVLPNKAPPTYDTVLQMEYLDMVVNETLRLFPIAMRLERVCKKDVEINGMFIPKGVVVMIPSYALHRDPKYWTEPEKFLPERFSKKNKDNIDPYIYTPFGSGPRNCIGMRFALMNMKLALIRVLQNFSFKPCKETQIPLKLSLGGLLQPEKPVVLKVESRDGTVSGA
Cytochrome P450 2D6 (Homo sapiens), sequence (P10635 whole entry, looked up): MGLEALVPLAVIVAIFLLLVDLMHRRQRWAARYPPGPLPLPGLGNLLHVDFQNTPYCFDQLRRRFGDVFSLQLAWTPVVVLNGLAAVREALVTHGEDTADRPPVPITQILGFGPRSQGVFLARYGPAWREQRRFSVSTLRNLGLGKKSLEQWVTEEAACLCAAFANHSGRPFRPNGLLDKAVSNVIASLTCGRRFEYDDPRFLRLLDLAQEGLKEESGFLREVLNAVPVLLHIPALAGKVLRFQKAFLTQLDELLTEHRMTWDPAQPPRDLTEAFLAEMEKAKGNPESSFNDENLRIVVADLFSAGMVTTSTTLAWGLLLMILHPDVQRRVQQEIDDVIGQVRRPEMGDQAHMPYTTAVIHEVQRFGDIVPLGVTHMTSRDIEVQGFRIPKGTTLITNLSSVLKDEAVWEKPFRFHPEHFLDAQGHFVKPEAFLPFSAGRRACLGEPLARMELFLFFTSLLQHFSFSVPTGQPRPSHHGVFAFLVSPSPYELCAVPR
Cytochrome P450 2C9 (Homo sapiens), sequence (P11712 whole entry, looked up): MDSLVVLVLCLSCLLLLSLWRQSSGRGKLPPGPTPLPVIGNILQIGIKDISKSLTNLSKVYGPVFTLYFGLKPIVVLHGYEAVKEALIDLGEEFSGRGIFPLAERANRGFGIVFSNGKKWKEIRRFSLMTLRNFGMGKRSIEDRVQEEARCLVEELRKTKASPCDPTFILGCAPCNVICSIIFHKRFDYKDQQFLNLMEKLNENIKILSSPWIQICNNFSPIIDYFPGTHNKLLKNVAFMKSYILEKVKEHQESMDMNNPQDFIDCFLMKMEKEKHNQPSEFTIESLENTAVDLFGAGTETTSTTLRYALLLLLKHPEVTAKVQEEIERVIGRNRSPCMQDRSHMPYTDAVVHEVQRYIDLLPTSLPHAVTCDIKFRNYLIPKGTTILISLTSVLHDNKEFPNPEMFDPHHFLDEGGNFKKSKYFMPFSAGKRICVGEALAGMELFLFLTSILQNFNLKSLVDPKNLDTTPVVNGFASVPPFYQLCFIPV
Cytochrome P450 2C19 (Homo sapiens), sequence (P33261 whole entry, looked up): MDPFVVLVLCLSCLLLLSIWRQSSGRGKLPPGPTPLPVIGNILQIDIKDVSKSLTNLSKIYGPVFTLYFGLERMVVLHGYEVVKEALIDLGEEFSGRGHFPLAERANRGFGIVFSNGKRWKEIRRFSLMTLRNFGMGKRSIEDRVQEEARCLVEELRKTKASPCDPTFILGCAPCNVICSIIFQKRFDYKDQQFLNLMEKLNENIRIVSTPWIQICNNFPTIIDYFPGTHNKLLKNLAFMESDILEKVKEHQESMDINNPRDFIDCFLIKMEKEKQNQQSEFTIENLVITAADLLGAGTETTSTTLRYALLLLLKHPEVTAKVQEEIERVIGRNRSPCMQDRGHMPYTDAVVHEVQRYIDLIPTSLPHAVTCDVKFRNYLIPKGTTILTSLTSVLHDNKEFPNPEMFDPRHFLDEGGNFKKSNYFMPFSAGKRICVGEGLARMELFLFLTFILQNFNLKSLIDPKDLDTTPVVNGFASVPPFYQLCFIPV

COC(=O)C1=C2C=CCCN2C(=O)NC1c1ccccc1 (stereo unspecified)
inactive: Potency [1] | Potency [2] | Potency [3] | Potency [4] | Potency [5] | Potency [6]

CCC(=O)OC1(C)C(=O)C=C2C=C(c3ccc(C#N)cc3)OC=C2C1=O (stereo unspecified)
inactive: Potency [1] | Potency [2] | Potency [3] | Potency [4] | Potency [5] | Potency [6]

C[C@@H]1C=CCCO[C@]12C(=O)N(Cc1ccc(F)cc1)c1ccccc12
inactive: Potency [1] | Potency [2] | Potency [3] | Potency [4] | Potency [5] | Potency [6]

CCN1C(=O)[C@@H]2[C@H]3[C@H](O)[C@H](O)CC(=NO[C@H](C)CN4CCCc5nc(C)c(C)cc54)[C@@H]3CC[C@H]2C1=O
inactive: Potency [1] | Potency [2] | Potency [3] | Potency [4] | Potency [5] | Potency [6]

COC(=O)N[C@H](CC(C)=O)c1cccc(F)c1
inactive: Potency [1] | Potency [2] | Potency [3] | Potency [4] | Potency [5] | Potency [6]

CC1(C)O[C@H]2OC([C@H](O)CON3C(=O)c4ccccc4C3=O)[C@H](O)[C@@H]2O1 (stereo partly specified)
inactive: Potency [1] | Potency [2] | Potency [3] | Potency [4] | Potency [5] | Potency [6]

COC(=O)CC1c2ccccc2C=C(C2CC2)N1C(=O)OC (stereo unspecified)
inactive: Potency [1] | Potency [2] | Potency [3] | Potency [4] | Potency [5] | Potency [6]

CCN1C(=O)N(C)C(c2ccccc2)C(C(C)=O)=C1C (stereo unspecified)
inactive: Potency [1] | Potency [2] | Potency [3] | Potency [4] | Potency [5] | Potency [6]

C(#C[C@@H]1C=C[C@H]2OC(c3ccccc3)OC[C@H]2O1)c1ccccc1 (stereo partly specified)
inactive: Potency [1] | Potency [2] | Potency [3] | Potency [4] | Potency [5] | Potency [6]

Cc1cc2c(nc1C)CCCN2CC(O)CN1CCN(C)CC1 (stereo unspecified)
inactive: Potency [1] | Potency [2] | Potency [3] | Potency [4] | Potency [5] | Potency [6]

CCCC[C@]12Cc3cc(C#N)ccc3[C@H](O1)c1c(c3ccccc3oc1=O)O2
inactive: Potency [1] | Potency [2] | Potency [3] | Potency [4] | Potency [5] | Potency [6]

COc1ccc2c(c1)O[C@H](c1ccc3c(c1)OCO3)[C@@H](OC(=O)N[C@H]1CCCc3ccccc31)C2=O
inactive: Potency [1] | Potency [2] | Potency [3] | Potency [4] | Potency [5] | Potency [6]

C[C@H]1Cc2c(-c3ccccc3)nc3c(c2CO1)CN(S(=O)(=O)c1ccc(Cl)c2nonc12)CC3
inactive: Potency [1] | Potency [2] | Potency [3] | Potency [4] | Potency [5] | Potency [6]

COC1=C[C@H](C(=O)NCc2ccc(Cl)cc2)C(C)C(c2ccccc2)CC1=O (stereo partly specified)
inactive: Potency [1] | Potency [2] | Potency [3] | Potency [4] | Potency [5] | Potency [6]

COC(=O)N1C(C)=Cc2ccccc2C1CC(C)=O (stereo unspecified)
inactive: activity, negative = inhibition [1] -3.47% [at 1.12 µM] and -2.49% [at 1.12 µM] | Potency [2] | Potency [3] | Potency [4] | Potency [5] | Potency [6]

C=CCCC1(CCC)C(=O)C(=C(O)c2ccccc2)C(=O)C(CCC)=C1OC (stereo unspecified)
inactive: Potency [1] | Potency [2] | Potency [3] | Potency [4] | Potency [5] | Potency [6]

COc1ccc(C(=O)Oc2cc(OC)cc(OC)c2C(C)=O)cc1
inactive: activity change, negative = inhibition [7] 19.9% [at 11.4 µM] | activity change, negative = inhibition [8] -16.9% [at 11.4 µM] | activity change, negative = inhibition [9] 5.18% [at 11.4 µM] | activity, negative = inhibition [10] 27.9% [at 11.4 µM] | Potency [1] | Potency [2] | Potency [3] | Potency [4] | Potency [5] | Potency [6]

COCCN1C(=O)NC(c2cccc(F)c2)C(C(=O)OC)=C1C (stereo unspecified)
inactive: Potency [1] | Potency [2] | Potency [3] | Potency [4] | Potency [5] | Potency [6]

CCC(C)CN1C(=O)NC(c2ccccc2)C(C(=O)OC)=C1C (stereo unspecified)
inactive: Potency [1] | Potency [2] | Potency [3] | Potency [4] | Potency [5] | Potency [6]

COC(=O)N[C@@H](c1ccco1)C(C(C)=O)C(=O)OC (stereo partly specified)
inactive: Potency [1] | Potency [2] | Potency [3] | Potency [4] | Potency [5] | Potency [6]

COC(=O)CC1c2ccccc2C(Cc2ccc(OC)cc2)C(C)N1C(=O)OC (stereo unspecified)
inactive: Potency [1] | Potency [2] | Potency [3] | Potency [4] | Potency [5] | Potency [6]

c1ccc(-c2nc(-c3ccccc3)c(Nc3ccc4ccccc4c3)o2)cc1
inactive: Potency [1] | Potency [2] | Potency [3] | Potency [4] | Potency [5] | Potency [6]

C=CCC1(O)C=CCC2C3C4C(OC(C)(C)C)C2C1C34 (stereo unspecified)
inactive: activity change, negative = inhibition [7] -12.7% [at 11.4 µM] | activity change, negative = inhibition [8] -11.8% [at 11.4 µM] | activity change, negative = inhibition [9] -4.54% [at 11.4 µM] | activity, negative = inhibition [10] -32.4% [at 11.4 µM] | Potency [1] | Potency [2] | Potency [3] | Potency [4] | Potency [5] | Potency [6]
